Screening data: PubChem BioAssay, National Center for Advancing Translational Sciences (NCATS)
Rows were chosen to be rich in hits. Some 2.4% of all compounds tested hit in one or more screens of this group.
POLK inh: qHTS for Inhibitors of Polymerase Kappa; Potency, µM (highest dose often 107 µM), usual class: inhibitors; DNA polymerase kappa (Homo sapiens), Q9UBT6; 400,000 compounds, 0.53% hits; purified Pol kappa, fluorescent DNA synthesis assay, 10 min
Target sequence (Q9UBT6 whole entry, looked up): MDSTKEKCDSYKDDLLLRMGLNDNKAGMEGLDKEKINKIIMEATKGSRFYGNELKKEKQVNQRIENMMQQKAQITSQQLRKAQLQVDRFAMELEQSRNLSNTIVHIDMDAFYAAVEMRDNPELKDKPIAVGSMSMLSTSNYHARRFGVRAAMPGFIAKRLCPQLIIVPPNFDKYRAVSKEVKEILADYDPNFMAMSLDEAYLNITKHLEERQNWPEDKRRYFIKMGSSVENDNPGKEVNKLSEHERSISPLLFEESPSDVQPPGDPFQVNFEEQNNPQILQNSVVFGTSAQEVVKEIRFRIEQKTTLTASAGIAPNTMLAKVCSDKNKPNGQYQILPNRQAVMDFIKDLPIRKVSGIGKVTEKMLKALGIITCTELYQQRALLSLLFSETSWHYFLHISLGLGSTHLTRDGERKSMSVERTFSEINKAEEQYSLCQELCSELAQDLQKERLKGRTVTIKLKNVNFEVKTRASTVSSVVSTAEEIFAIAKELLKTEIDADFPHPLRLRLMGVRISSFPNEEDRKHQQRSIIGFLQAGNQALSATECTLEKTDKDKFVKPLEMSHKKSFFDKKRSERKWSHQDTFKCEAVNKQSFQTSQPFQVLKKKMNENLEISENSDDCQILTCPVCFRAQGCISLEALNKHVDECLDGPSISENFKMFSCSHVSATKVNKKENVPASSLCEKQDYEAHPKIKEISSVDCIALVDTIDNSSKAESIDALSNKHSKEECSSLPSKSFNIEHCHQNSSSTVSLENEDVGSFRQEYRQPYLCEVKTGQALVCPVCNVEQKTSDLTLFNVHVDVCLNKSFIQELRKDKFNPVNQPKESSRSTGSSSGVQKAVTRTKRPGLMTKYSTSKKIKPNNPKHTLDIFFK
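10 nM Pol kappa preincubated 15 min at room temperature with compounds, then reaction started with substrate at 50 nM final. Fluorescence read kinetically at 0 and 10 min; buffer-only wells served as negative control.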
Pol beta inh-1: qHTS Assay for Inhibitors of DNA Polymerase Beta; Pol beta primer extension/strand displacement, fluorescence kinetic; Potency, µM (top dose mostly 114 µM), usual class: inhibitors; 340,000 compounds, 1.3% hits; P06746
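Reaction started by 50 nM substrate onto compound-treated Pol beta (10 nM, 15 min preincubation, room temperature); plates read at 0 min and 10 min. Normalized concentration-effect data fitted by four-parameter Hill equation.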
Pol iota inh: qHTS for Inhibitors of Polymerase Iota; Potency, µM (doses to about 115 µM), actives largely listed as inhibitors; DNA polymerase iota (Homo sapiens), Q9UNA4; 390,000 compounds, 1% hits; Pol iota fluorescent replication assay, 10 min
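Fluorescent replication assay read twice, at 0 min and 10 min after adding 50 nM (final) substrate. Enzyme (10 nM) and compounds were first incubated 15 min at room temperature; enzyme-free buffer wells were negative controls.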
POLH inh: qHTS for Inhibitors of Polymerase Eta; Potency, µM (series often up to 114 µM), hits mostly inhibitors; recombinant Pol eta, fluorescent DNA replication assay; DNA polymerase eta (Homo sapiens), Q9Y253; AID 588591, 2011; 390,000 compounds, 1.2% hits
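Pol eta at 10 nM preincubated with compounds 15 min at room temperature; reaction started with fluorescent substrate (50 nM final) and read kinetically at 0 and 10 min.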
TDP1 block: qHTS Assay for Inhibitors of Tyrosyl-DNA Phosphodiesterase (TDP1). recombinant TDP1, AlphaScreen DNA substrate cleavage. Potency, µM (doses to about 130 µM), most hits filed as inhibitors. 350,000 compounds, 0.28% hits. AID 485290, 2010; note: nearly all actives have a fitted effect of over 40% in size
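Steps: enzyme plus compound, 15 min RT; add biotin/phosphotyrosine-FITC oligonucleotide (15 nM final), react 5 min; add donor/acceptor beads (10 ug/ml final), 10 min; read AlphaScreen. Tdp1 at 1 nM final.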
Pol beta inh-2: Inhibitors of DNA Polymerase Beta: Hit validation; 250 compounds, 87% hits; Potency, µM, hits mostly inhibitors; Pol beta primer extension/strand displacement, fluorescence kinetic; shares compounds with Pol beta inh-1; calls by dose curve
Klenow counter: Inhibitors of DNA Polymerase Beta: Hit Validation in Klenow Fragment Assay | shares compounds with Pol beta inh-1 | Klenow exo- polymerase counter-screen, fluorescent DNA substrate | activity change, negative = inhibition, % at 57.1 µM | 250 tested, under 10 active | AID 540300, 2011
HIV RT counter: Inhibitors of DNA Polymerase Beta: Hit Validation in HIV-RT Assay; shares compounds with Pol beta inh-1; HIV-1 RT polymerase activity, counter-screen; activity % (negative = inhibition, positive = activation), % at 57.1 µM; 250 tested, under 10 active; AID 540301, 2011
POLB inh gel: Inhibitors of DNA Polymerase Beta: Hit Validation in Radiolabeled Extension Assay | shares compounds with Pol beta inh-1 | radiolabeled primer extension gel assay, phosphorimager | inhibition, % at 10 µM | AID 540325, 2011 | 110 compounds, 91% hits;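 active = inhibition at 10 µM of 30% or more; inconclusive = no clear call, values can overlap the other calls; inactive = inhibition at 10 µM under 30%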
Each line names hits and unclear results; the compound was inactive in the other large screens (follow-up assays come after a bar, where shown); ! = not confirmed by another sample. Unless noted, calls come from the whole dose curve; as a rule, active = well fitted curve in the direction sought with a large enough effect; inconclusive = small, poorly fitted or top-dose-only effect, or another doubt; inactive = no such curve, though single readings can be large; an effect the other way counts as inactive or inconclusive.

NCCCN(Cc1ccc(Cl)c(Cl)c1)c1ccccn1	none (no result: Pol beta inh-1, POLH inh, TDP1 block)
COc1ccc(-c2csc(Nc3ccc(S(=O)(=O)Nc4cc(C)on4)cc3)n2)cc1C	Pol beta inh-1 inconclusive, POLH inh 89.1µM
O=c1cc(COc2ncnc3ccccc23)nc2sccn12	Pol beta inh-1 inconclusive, Pol iota inh 28µM
COc1ccc2[nH]c(C(=O)N/N=C/c3ccccc3OC)cc2c1	POLH inh inconclusive (no result: TDP1 block)
COc1cccc(NS(=O)(=O)c2ccc3c(c2)CCCN3C(C)=O)c1	Pol beta inh-1 79µM
Cc1ccc(S(=O)(=O)c2cc(Nc3ccccc3)ccc2O)cc1	POLK inh 40µM, Pol iota inh 50µM (no result: Pol beta inh-1)
CCCCc1ncc(/C=C(\Cc2cccs2)C(=O)O)n1Cc1ccc(C(=O)O)cc1	none (no result: Pol beta inh-1, Pol iota inh, POLH inh)
O=C(/C=C/c1ccco1)NCC(=O)N/N=C/c1ccc(Cl)cc1	none
CC(=O)NC(=S)Nc1ccc(NC(=S)NC(=O)/C=C/c2ccco2)cc1	Pol beta inh-1 inconclusive, Pol iota inh 32µM, POLH inh inconclusive (no result: TDP1 block)
CCc1ccc(OCCCSc2nc(-c3ccc(C(C)(C)C)cc3)nc3cc(=O)[nH]n23)cc1	Pol beta inh-1 17.8µM, Pol iota inh inconclusive (no result: POLH inh)
COc1ccc(C2=NOC(C(=O)O)C2)cc1 (stereo not drawn)	none
Nc1ccc2cc3ccc(N)cc3nc2c1	POLK inh 9.5µM (no result: Pol beta inh-1, Pol iota inh, POLH inh)
O=C(Cn1cc(COc2ccccc2C(F)(F)F)nn1)c1ccc(O)cc1	Pol iota inh 5µM (no result: Pol beta inh-1, TDP1 block)
C=Cc1c(C)/c2[n-]/c1=C\c1[n-]c(c(CC)c1C)/C=c1\[n-]c3c(c1C)C(=O)C(C(=O)[O-])C=3c1[n-]c(c(C)c1CCC(=O)[O-])\C=2.[Cu].[Na+].[Na+] (stereo not drawn)	POLK inh 0.89µM, TDP1 block inconclusive (no result: Pol beta inh-1, Pol iota inh, POLH inh)
COC1=CC(=O)c2ccccc2C1=O	Pol iota inh 14µM, POLH inh inconclusive (no result: Pol beta inh-1)
COc1ccc(C2C(=O)N(C3CCCCCC3)CC(=O)N2CCc2ccccc2)cc1 (stereo not drawn)	none
C=CCOc1c(Cl)cc(CNc2ccc(N(C)C)cc2)cc1OC	Pol iota inh 8.9µM
O=C(c1cccc(N2C(=O)C3CC=CCC3C2=O)c1)N1CCN(c2ccccc2)CC1 (stereo not drawn)	Pol beta inh-1 45µM
COc1ccccc1Cn1c(C2CC(=O)N(c3ccccc3OC)C2)nc2ccccc21 (stereo not drawn)	none
CCCn1nc([N+](=O)[O-])c(C(C#N)c2nc3ccccc3o2)c(Cl)c1=O (stereo not drawn)	Pol iota inh inconclusive, POLH inh 22µM
O=C(Nc1ccc(S(=O)(=O)Nc2nccs2)cc1)c1cccc(F)c1	none (no result: TDP1 block)
O=C(O)CCC(=O)Nc1sc2c(c1C(=O)Nc1ccccc1)CCCCC2	Pol beta inh-1 inconclusive, POLH inh 89µM!
Fc1ccc(-n2cc(-c3ccccc3)c3c(=S)nc[nH]c32)cc1	POLK inh inconclusive, Pol iota inh 79.4µM
O=C(CC1N=C2c3ccccc3N=C(SCc3ccccc3F)N2C1=O)NCc1ccc2c(c1)OCO2 (stereo not drawn)	none
Cc1c(NC(=O)c2cc([N+](=O)[O-])ccc2N2CCOCC2)cccc1-c1nc2ccccc2o1	Pol iota inh 22µM
O=S(=O)(Nc1nccs1)c1ccc(Nc2nnc(-c3ccccc3)c3ccccc23)cc1	Pol beta inh-1 14µM, Pol iota inh inconclusive, POLH inh inconclusive | Pol beta inh-2 35 | Klenow counter inactive | HIV RT counter inactive
COc1cc(/C=N/NC(=O)c2cc(C3CC3)[nH]n2)ccc1O	none
O=C1N[C@@H]2[C@H](CCCCC(=O)Oc3ccc([N+](=O)[O-])cc3)SC[C@H]2N1	none (no result: Pol beta inh-1, Pol iota inh, POLH inh)
Cc1cc(-c2nc3c4c5c(sc4[nH]c(=O)n3n2)CCC5)c(C)o1	POLK inh inconclusive, Pol beta inh-1 3.5µM, Pol iota inh 13µM, POLH inh 13µM, TDP1 block inconclusive | Pol beta inh-2 32 | Klenow counter inactive | HIV RT counter inactive | POLB inh gel inactive
COC(=O)c1ccc(CSc2nc3scc(-c4cccs4)c3c(=O)[nH]2)o1	POLK inh inconclusive, Pol beta inh-1 20µM, Pol iota inh inconclusive, POLH inh inconclusive | Pol beta inh-2 32 | Klenow counter inactive | HIV RT counter inactive | POLB inh gel 98
Cc1cc(C)nc(SCSc2nc(C)cc(C)n2)n1	none
O=C(NCc1cccs1)c1cc(-c2ccncc2)nc2ccc(Br)cc12	Pol beta inh-1 39.8µM (no result: POLK inh, Pol iota inh, POLH inh)
CNc1ccc(Br)cc(C(=O)/C=C/c2ccc(OC)cc2OC)c1=O	POLK inh inconclusive, Pol beta inh-1 inconclusive, Pol iota inh 11.2µM, POLH inh 44.7µM (no result: TDP1 block)
CC(=O)N(CCC(c1ccccc1)c1ccco1)Cc1cccs1 (stereo not drawn)	Pol beta inh-1 inconclusive
CCCS(=O)(=O)c1c(S(=O)(=O)CCC)c2cc(C(C)(C)C)ccn2c1C(=O)c1ccccc1	POLH inh 89µM (no result: TDP1 block)
Cc1cccc(OCCn2c(SCC(N)=O)nc3ccccc32)c1	none
C/C(=N\NC(=O)c1cc2ccccc2cc1O)c1ccc(C)o1	Pol beta inh-1 79.4µM, Pol iota inh inconclusive
CCOc1ccc(-n2ccc(=O)c(C(=O)Nc3ccc(S(=O)(=O)Nc4ncccn4)cc3)n2)cc1	POLH inh inconclusive
N#Cc1c(-c2ccc(F)cc2)cc(-c2ccccc2)nc1SCC(=O)NCC(=O)O	Pol beta inh-1 45µM, Pol iota inh inconclusive (no result: TDP1 block)
Cc1cccc(Cn2ccn(Cc3ccc(Cl)cc3)c(=O)c2=O)c1	Pol beta inh-1 25µM
